Pf Dd2 inh – blocks in vitro growth of P. falciparum Dd2; P. falciparum Dd2 growth, SYBR Green, 72 h; Potency, µM (top dose mostly 28.9 µM), for the others: top-dose activity, negative = inhibition, hits mostly inhibitors; 120,000 compounds, 4.3% hits; active means well fitted inhibition curve with a large enough effect;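 further: plate controls were DMSO vehicle for no effect and reference drug for full effect; nearly all actives have a fitted effect of over 65% in size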
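Readout: SYBR Green fluorescence, 485 nm excitation, 535 nm emission, after ~16 h lysis at 37C. Before that, Dd2-infected red cells (2.5% hematocrit) grew 72 h with compound, 29 uM top final concentration.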
* = called active by the depositor; i = inactive; [ ] = another dose, or the depositor's remark. Many of the other results were omitted from the sample, so hits are more common in it than they were. Potency means the concentration at half of the fitted maximal effect.

SMILES | Pf Dd2 inh
O=C(NCCCN1CCCc2ccccc21)C1Cn2cccc2C(=O)N1Cc1cccnc1 (stereo not drawn) | 8.9µM*
COc1ccc(CCNC(=O)CC(c2cccc3c2OCO3)c2c[nH]c3ccccc23)cc1OC (stereo not drawn) | -18%
CN(C)c1ccc(C(=O)N2CCC3(CC2)N=C(c2cccc(Br)c2)NO3)cc1 | 37%
CC(C)CN1Cc2ccccc2-n2ccnc2C12CCN(C(=O)C(C)C)CC2 | -21%[5.79 µM]
O=C(NC1CCN(c2cc(-c3cccs3)[nH]n2)C1)c1ccc2[nH]ccc2c1 (stereo not drawn) | i
CN1CCCCCCN(C(=O)Cc2cccnc2)[C@@H]2CCC[C@@H]2C1=O | 11%
CCc1ccccc1NC(=O)CN1C=C(C(=O)OC)C(C)=NS1(=O)=O | -21%
O=C(NC1CCS(=O)(=O)C1)c1cc2c(s1)CN(C1CCCC1)C2 (stereo not drawn) | i
CC1CCC(NC(=O)c2ccc3c(c2)N(Cc2ccccc2F)C(=O)c2ccccc2S3(=O)=O)CC1 (stereo not drawn) | -14%
O=C(NCc1ccc(F)cc1)C1CCc2nnc(C3CCN(C(=O)c4ccc(Cl)cc4Cl)CC3)n21 (stereo not drawn) | 53%
Cc1ccccc1CNC(=O)c1ccc(CSc2nc3cccnc3n2Cc2ccccc2)cc1 | -16%
Cc1ccc(-c2cccc(C(=O)N3CCCC(O)(CN4CCCC4)C3)c2)o1 (stereo not drawn) | 11µM*
Cc1ocnc1C(=O)N1CCC2(CCC(=O)N(CC(C)O)C2)CC1 (stereo not drawn) | -4%
COc1ccc(CN2CCC3(CC2)NC(=O)c2ccccc2O3)cc1 | 13µM*
CN[C@@H](CO)C(=O)NCc1nc(-c2ccc(C)cc2)c(-c2ccccn2)[nH]1 | -20%
Cc1cccc(CN2CCCCCCN(C)C(=O)[C@@H]3CCC[C@@H]32)c1 | 2.5µM*
COc1ccc(-c2nc3cc(C)ccn3c2NC(=O)c2ccc(C)c(C)c2)cc1 | -7%
COc1ccc(-c2cn3nc(N4CCCC(C(=O)Nc5cccc(Cl)c5C)C4)sc3n2)cc1 (stereo not drawn) | -11%
CSc1ccc(NC(=O)N2CCc3nc4cc(-c5ccccc5)[nH]n4c(=O)c3C2)cc1 | i[5.79 µM]
CCNC(=O)N1CCCOCCNC(=O)[C@@H]2CCC[C@@H]21 | 15%
O=C(c1ccccc1-c1nn[nH]n1)N1CCOCC(O)(CN2CCCC2)C1 (stereo not drawn) | -2%
Cn1nc(-c2cccs2)cc1[C@H]1CN2CC[C@H]1C[C@@H]2CNS(=O)(=O)c1ccccc1 | i
COc1ccc(Nc2cc3c(cn2)CN(CCc2ccccc2)CCN3)cn1 | -5%[44.1 µM]
CS(=O)(=O)N1CCCN(C(=O)Nc2ccccc2)CCNC(=O)CC1c1ccccc1 (stereo not drawn) | -7%
Cc1noc(C)c1NC(=O)N[C@@H]1CCC[C@@H](C(=O)N2CCN(C)CC2)CC(=O)N(C)C1 | 3%[44.1 µM]
SMILES | Pf Dd2 inh
CN(C)c1ccc(NC(=O)Cn2nc3n(c2=O)CCCC3)cc1 | -3%
COc1ccc(-c2noc([C@@H]3CCCN3C(=O)c3ccc(C)c(C)c3)n2)cc1OC | i
Cc1nnc(-c2cc(-c3cccc(CO)c3)ccn2)n1Cc1ccccc1 | -3%[44.1 µM]
COc1ccc(-c2cc([C@H]3CN4CC[C@H]3C[C@@H]4CNC(=O)c3ccco3)n(C)n2)cc1 | -14%[44.1 µM]
c1cc(-c2nc(CC3CCNC3)no2)ccn1 (stereo not drawn) | i
c1ccc(CN2CCNc3cc(Nc4ccc(N5CCOCC5)cc4)ncc3C2)cc1 | 11µM*
Cc1ccc2nc(N(Cc3cccnc3)C(=O)CCS(=O)(=O)c3ccccc3)sc2c1 | i
CN1CC(=O)N(C2CCCNCC2)Cc2c(NCc3cccs3)ncnc21 (stereo not drawn) | -10%
O=C1Nc2ccccc2O[C@H]2C[C@@H]1N(Cc1ccccc1)C2 | 2%[44.1 µM]
CCn1ncc(N2CCC(NC(=O)CC3CCCC3)CC2)cc1=O | 3%
O=C(O)[C@@H]1CN(C(=O)CCc2ccc(=O)[nH]n2)C[C@H]1C1CC1 | 5%
O=C(c1ccccc1)N1CCC2(CC1)N=C(c1cccc(Br)c1)NO2 | i
CC(=O)N1CCC(Cc2ncc(C)n2C(C)C)C1 (stereo not drawn) | 3%
O=C(NCCN1CCCCC1)c1ccc(Cn2c(SCc3cccc(F)c3)nc3cccnc32)cc1 | 7.9µM*
Fc1ccc(OC2CN(Cc3ccc(C(F)(F)F)cc3)C2)cc1F | -12%
O=C1CN(C(=O)C2CNCC23CCOCC3)CCN1 (stereo not drawn) | 19%
O[C@]12CCNC[C@H]1CN(Cc1cccc(N3CCOCC3)c1)CC2 | -4%
Cc1nc(-c2ccc(F)cc2)cc([C@H]2CN3CC[C@H]2C[C@@H]3CNC(=O)c2ccco2)n1 | i
Cc1nc(-c2ccco2)cc([C@H]2CN3CC[C@H]2C[C@@H]3CNS(C)(=O)=O)n1 | i
CCC(CC)c1cc([C@H]2CN3CC[C@H]2C[C@@H]3CNC(=O)c2cccs2)nc(-c2ccncc2)n1 | 0.25µM*
CC[C@H]1CN(C(C)=O)CC[C@H]1CC(=O)NCCOC | -19%[44.1 µM]
CSc1ccc(CNC(=O)C2CCN(C(=O)c3ncn4c3COC(c3ccccc3)C4)CC2)cc1 (stereo not drawn) | i
COCC(=O)N1CCCC(c2noc(COc3ccccc3)n2)C1 (stereo not drawn) | i
CN1CCN(C(CN)C2CCCCC2)CC1 (stereo not drawn) | 28µM*
CCCS(=O)(=O)c1ncc(Cl)c(C(=O)N(Cc2ccccc2)Cc2ccco2)n1 | 8%
SMILES | Pf Dd2 inh
O=C1CCCN1Cc1noc(-c2cccc(Cl)c2)n1 | 89%
CCCOc1ccc(CNC(=O)c2ccc(-n3c(C)cc4c3CCC(C)C4)cc2)cc1 (stereo not drawn) | 432%[5.79 µM]
CC1=C[C@@H](CNC(=O)c2ccccc2)[C@H](C(C)C)C[C@H]1CC(=O)NCc1cccnc1 | i
CN1C[C@@H](NS(=O)(=O)Cc2ccccc2)C[C@H]1c1nc(Cc2ccccc2)no1 | i
Cc1nc(-c2ccco2)cc([C@H]2CN3CC[C@H]2C[C@@H]3CNC(=O)c2ccccc2)n1 | i
CCS(=O)(=O)c1ncc(Cl)c(C(=O)Nc2c(C(=O)Nc3cccc(C)c3)oc3ccccc23)n1 | -22%
CNC(=O)[C@@H]1CN(C(=O)c2n[nH]c3ccccc23)C[C@H]1c1nc(C)no1 | 26%
Cc1ccc(NC(=O)c2cc3c(s2)CN(C2CC2)C3)cc1 | 10µM*
O=C(CN1CC2CC(C1)[C@H]1CCCC(=O)N1C2)N1CCN(c2ccc(Cl)cc2)CC1 (stereo partly drawn) | -24%
CC(=O)c1cccc(NC(=O)OC[C@H]2C[C@@H]3CCN2C[C@@H]3c2cc(C3CCCC3)nc(-c3ccncc3)n2)c1 | -48%
CC[C@@H]1[C@@H](NC(=O)C2(c3ccc(S(C)(=O)=O)cc3)CCC2)[C@@H]2CCO[C@H]12 | 8.9µM*
CC(O)CN1CC2(CCC1=O)CCN(S(=O)(=O)N1CCCC1)CC2 (stereo not drawn) | 7%
CN(C)C(=O)c1ccc(OC2CCN(C(=O)c3c(F)cccc3F)CC2)nc1 | 17%
Cc1nc2ccccc2n1Cc1cc(C(=O)N2CCCC2)no1 | 0%
Cc1ccccc1CC(=O)Nc1ccc2ncnc(N3CCCCC3)c2c1 | i
O=C(NC1CC1)c1ccccc1OC1CN(Cc2ccc(F)cc2)C1 | -20%
O=C(Nc1cccc(F)c1)c1cnc2c(c1)N(C(=O)Cc1cccc(C(F)(F)F)c1)CCC2 | 11µM*
Cn1cc(C(=O)NCC2CN(C(=O)Cc3cccc(Oc4ccccc4)c3)CC23CN(c2ccccc2)C3)cn1 (stereo not drawn) | -21%
COc1ccc(CN2C[C@H]3CN(Cc4ccc(C)cc4)CCN3C2=O)cc1 | i
COc1cccc(CN2CCCC3(COc4ccccc4C(=O)N3)C2)c1 (stereo not drawn) | 11µM*
CCC(CC)c1cc([C@H]2CN3CC[C@H]2C[C@@H]3CNS(=O)(=O)c2cccs2)nc(-c2ccncc2)n1 | 1.1µM*

Screening data (PubChem BioAssay)
